Measured values published in PubChem BioAssay (NCI).
This is part of a sample that, as a whole, favours compounds with a hit. Of some 83,000 tested, about 20% had one in any assay.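 A percent growth of 40 corresponds to 60% growth inhibition; 0 means no net growth; -100 means all cells died. Active threshold: below 10.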 Unmarked numbers belong to inactive results. The source made the active and inactive calls.

Key:
Assay in all cases: NCI-60 one-dose screen, 48 h (100 = growth as untreated, 0 = no growth, -100 = all killed)
DU-145 prostate = details: 10 µM unless noted
K-562 leukemia = details: 10 µM unless noted
MALME-3M melanoma = details: 10 µM unless noted
MDA-MB-231 breast = details: 10 µM unless noted
RXF 393 renal = details: 10 µM unless noted
SF-268 CNS = details: 10 µM unless noted
SF-295 CNS = details: 10 µM unless noted
SF-539 CNS = details: 10 µM unless noted
UACC-257 melanoma = details: 10 µM unless noted
M14 melanoma = details: 10 µM unless noted
HCT-15 colon = details: 10 µM unless noted
SNB-19 CNS = details: 10 µM unless noted
U251 CNS = details: 10 µM unless noted
PC-3 prostate = details: 10 µM unless noted
SK-MEL-5 melanoma = details: 10 µM unless noted
UACC-62 melanoma = details: 10 µM unless noted
LOX IMVI melanoma = details: 10 µM unless noted
SK-MEL-28 melanoma = details: 10 µM unless noted
SNB-75 CNS = details: 10 µM

Row | SMILES | growth (DU-145 prostate) | growth (K-562 leukemia) | growth (MALME-3M melanoma) | growth (MDA-MB-231 breast) | growth (RXF 393 renal) | growth (SF-268 CNS) | growth (SF-295 CNS) | growth (SF-539 CNS) | growth (UACC-257 melanoma) | growth (M14 melanoma) | growth (HCT-15 colon) | growth (SNB-19 CNS) | growth (U251 CNS) | growth (PC-3 prostate) | growth (SK-MEL-5 melanoma) | growth (UACC-62 melanoma) | growth (LOX IMVI melanoma) | growth (SK-MEL-28 melanoma) | growth (SNB-75 CNS)
1 | Cn1cc(-c2cnc3ccc(NC(=O)Nc4ccc(F)c(Br)c4)cc3n2)cn1 | 39.4% | 11.2% | 35.9% | 23.4% | -22.3% (active) | 49.6% | -3.9% (active) | 52.9% | 47.6% | 4.13% (active) | 19.3% | 57.7% | 44.9% | 0.663% (active) | -9.12% (active) | -41.2% (active) | 4.06% (active) | 50.1% | 
2 | COc1ccc(-c2nc(/C=N/Nc3cc(C)nc4ccc(Br)cc34)c(C)o2)cc1 | -90.2% (active) | -49.1% (active) | -84.6% (active) | -89.2% (active) | -90.9% (active) | -72.9% (active) | -90.4% (active) | -96.1% (active) | 108% | 1.07% (active) | -87.4% (active) | -84.4% (active) | -85.8% (active) | -78.1% (active) | 47.4% | -77.5% (active) | -86.7% (active) | -74.6% (active) | 
3 | CCO/C=N/C1=C(C#N)C(c2ccc(Cl)cc2)c2c(c3ccccc3n(C)c2=O)O1 (stereo not drawn) | 95.1% | 19.6% | 55.7% | 51.2% | 56.8% | 80% | 57.3% | 72.2% | 90.3% | 57.2% | 41.1% | 72.9% | 79.3% |  | 74.2% | 46.5% | 64.7% | 83.9% | 
4 | COc1ccc(-c2nc(SCCC(C)C)nc(Nc3ccc(F)c(Cl)c3)c2C#N)cc1 | 97.7% | 56.2% | 84.2% | 100% | 101% | 83% | 78% | 70.3% | 103% | 95% | 84.9% | 77.9% | 33.7% | 80% | 94.1% | 97.5% | 76.4% | 105% | 
5 | COc1ccc(C2CC(c3ccc(OC)cc3OC)=NN2c2ccc(S(N)(=O)=O)cc2)cc1 (stereo not drawn) | 115% | 58.3% | 123% | 110% | 82.4% | 161% | 88.5% | 103% | 77.3% | 96.2% | 75% | 85.7% | 79.3% | 56% | 91.6% | 77.2% | 101% | 125% | 
6 | COC(=O)c1nc(-c2ccccc2)oc1S(=O)(=O)N1CCN(c2cccc(Cl)c2)CC1 | 92.7% | 38.8% | 100% | 73.5% | 84% | 80.7% | 90.8% | 105% | 80.2% | 86.9% | 65.5% | 63.6% | 72.2% | 82% | 99.3% | 79.7% | 44.3% | 88.3% | 
7 | O=C(c1ccccc1)c1c(/C=C/c2ccccc2)c2ccccc2[nH]c1=O | 115% | 82.4% | 98.3% | 101% | 78.9% | 86.2% | 95.6% | 99.2% | 95.6% | 107% | 101% | 79.4% | 90.5% | 89.5% | 96.4% | 70.3% | 105% | 113% | 
8 | CC(C)(C)n1cc(-c2ccnc(NCCCNS(=O)(=O)c3ccccc3)c2)c(-c2cccc(O)c2)n1 | 55.1% | 4.86% (active) | 44% | 38.6% | 52.8% | 50.8% | 35.1% | 38.3% | 47.2% | 34.1% | -4.07% (active) | 76% | 48.5% | 30.3% | 16.1% | 59.8% | -43.3% (active) | 44.1% | 
9 | COc1ccc(/C=N\NC(=O)CN2CCN(c3cc4c(cc3F)c(=O)c(C(=O)N/N=C/c3ccc(OC)c(OC)c3)cn4C3CC3)CC2)cc1OC | 4.82% (active) | 13.3% | -71.9% (active) | -22.9% (active) | 61.1% | -10.9% (active) | 66.2% | -21.8% (active) | 11.4% | 20.3% | 98% | -0.836% (active) | -16% (active) | 13.3% | 41.9% | -52.1% (active) | -77.7% (active) | -34.1% (active) | 
10 | COc1ccc(/C=C\c2cc(OC)c(OC)c(OC)c2)cc1OC(=O)c1cccc(Cn2cc(CCOC(=O)c3cccc(Cn4nnc5c4C(=O)c4ccccc4C5=O)c3)nn2)c1 | 7.26% (active) | 8.24% (active) | 41.5% | 21.6% | 15.9% | 27.7% | 11% | -22.5% (active) | 67.3% | -0.552% (active) | 10.5% | 28.6% | 23.8% | 22.8% | -28.8% (active) | 45.7% | 21.2% | 58% | 
11 | Cc1cc(C2(c3cc(C)c(O)cc3C)OS(=O)(=O)c3ccccc32)c(C)cc1O | 119% | 102% | 122% | 100% | 114% | 103% | 107% | 105% | 87.7% | 108% | 105% | 94.2% | 78% | 87.2% | 104% | 90.9% | 105% |  | 
12 | COC(=O)c1cc2cc(-c3ccc(OC)cc3)cnc2[nH]1 | 18.1% | 8.43% (active) | 56.3% | 57.1% | -36.4% (active) | 45.5% | 0.983% (active) | -27.2% (active) | 51.3% | 14.3% | 11% | 42.4% | 12.6% |  | 30.9% | 23.8% | 25.2% | 56.1% | 62.5%
13 | CCCCCCN1CSC(=S)N(CCCCCC)C1 | 113% | 110% | 95.2% | 97.4% | 106% | 104% | 98.2% | 102% | 104% | 96.5% | 103% | 106% | 103% | 83.6% | 94.5% | 95.3% | 91.8% | 102% | 
14 | Fc1ccc(Nc2ncnc3ccc(-c4cnc5[nH]ccc5c4)cc23)cc1Cl | 40.4% | 4.25% (active) | 2.95% (active) | -16.9% (active) | -27.3% (active) | 32.8% | -32.2% (active) | -73.2% (active) | 39.2% | 42.7% | 31.1% | 40.7% | -68.2% (active) |  |  | 44.8% | -44.4% (active) | 57.4% | -65.2% (active)
15 | C=CCn1cc(-c2nc3ccccc3s2)c2cc(-c3ccc4c5c(cccc35)C(=O)N(CCN3CCNCC3)C4=O)ccc21 | 101% | -51.9% (active) | 55.2% | 60.5% | 93.2% | 89.9% | 101% | 91.1% | 102% | 82% | 16.1% | 90% | 95.2% | 65.2% | 99.1% | 93.6% | 77.6% | 107% | 
16 | CO[C@H]1NC(=O)N(S(=O)(=O)c2ccc(Cl)cc2)[C@@H]1OC | 115% | 93.2% | 101% | 108% | 119% | 102% | 92.1% | 98.7% | 106% | 115% | 102% | 103% | 101% |  | 108% | 100% | 105% | 106% | 93.6%
17 | COc1ccc(C(=O)N2NC(=O)/C(=C/c3ccc(F)cc3)N=C2c2ccccc2)cc1 | 113% | 94.4% | 91.4% | 88.1% | 94.5% | 105% | 80.4% | 97% | 99.3% | 87.2% | 73% | 83.7% | 56.4% | 89.1% | 96.1% | 77.4% | 91.7% | 102% | 
